# According to article PMC12864922, “TDP-43 directly inhibits mRNA accumulation in neurites through modulation of mRNA stability”:
# Over roughly 9,900 sequences, “r (bound/input frequency ratio)” has its median near 0.7; the highest 2% begin near 6.5. This is one part of a sample in which the highest values are shown more often than they occur.
# B1: ENSMUSG00000061578.707|Ksr2|13:17 (ssRNA)
# RNA: GGGAGUUCUACAGUCCGACGAUCGCUUCGAUAUCCGCAUGCUACCUGUAGUCUCUACACACAUCUUCUUCUAAGACCACUAAUAACACCGCCUUUCUCCUUGAUCCGGGCCUCAGACCUCUUCAGAGAUUCUUUCUCUGAAUGUACGUGGGGGACUCCAACAGAUGUUGGGAGAAGACUCAAUAUGAGCAUACGGGGUCAUUGUUCAAUCCUGUAUCAAGACCUUGGAGUUGUCUAAGGCUGUGGGUUUUAAAUACCUGCUGCAGGCCUCCCAUCUCUGGCUCUUUGUUUCCACUCUGGCCCACUCUUGCGGUCGCACUAGUGUGGAAUUCUCGGGUGUCAAGG
# B2: ENSMUSG00000061578.929|Ksr2|22:26 (ssRNA)
# RNA: GGGAGUUCUACAGUCCGACGAUCGCUUCGAUAUCCGCAUGCUACAAGGGUGUUUAGAGUAGGCACACACGAAGUAUCAAUAAGGUUAUUGAGAUGAGGAUUUAGAAAGAUCCAUGUAUAAAAGGUCUAGAAGGAUGAAGAUCUAAAACAAGAAGACUGCAUGUUAACGCUCCUGCCACUGUUGCCCCUUCCUUUACCCUUGGCAGACAUUGCUAAUCAAUCUCAGCACAGUUUCCAACCACAGUCAUAGAACAUUUGCCACAAAGGCCCUGGAUGUGACUAUAUGUGCUGAGAAGGGAAGGUACUCUUGCGGUCGCACUAGUGUGGAAUUCUCGGGUGUCAAGG
# B3: ENSMUSG00000028439.103|Fam219a (ssRNA)
# RNA: GGGAGUUCUACAGUCCGACGAUCGCUUCGAUAUCCGCAUGCUAAUACCUAUUUGUGUUUUCCCCUCAUCUCCAGAUGGGAAGCCUGGCAGCGCUGUCCAAAGGGAUACUGUCUCUCCAUUAGAUAACUCCUUCCACUGUCUCCCUCCCCCGCUUUCUUACUUUCUGAGGGUUGGGAAGGUAAGAUGGGCCUUAGAGAGAAGCCAGGUUUGGGGAUGGUAUGACCUGUUCUCACCGGUCUCUAACCAGUGCAUCUGUCUCUCUGCCUCAUCCCCACACCGCCCUGCCACCCCCAGUCUUCUGUCCUCUUGCGGUCGCACUAGUGUGGAAUUCUCGGGUGUCAAGG
# B4: ENSMUSG00000028439.89|Fam219a|94:98 (ssRNA)
# RNA: GGGAGUUCUACAGUCCGACGAUCGCUUCGAUAUCCGCAUGCUAGGGUUUUGAGAAGAAAAGGAUCCAAGCAAUGGGGGCAGUUCUCACACCUCAGAGCCCCUCUCCCCAAACCCUGUGCCAGCCCAUAUACCUAUUACACAUUUCCCCUCAUCUCCAGAUGGGAAGCCUGGCAGCGCUGUCCAAAGGGAUACUGUCUCUCCAUUAGAUAACUCCUUCCACUGUCUCCCUCCCCCGCUUUCUUACUUUCUGAGGGUUGGGAAGGUAAGAUGGGCCUUAGAGAGAAGCCAGGUUUGGGGAUGGUACUCUUGCGGUCGCACUAGUGUGGAAUUCUCGGGUGUCAAGG
# B5: ENSMUSG00000029636.86|Wasf3 (ssRNA)
# RNA: GGGAGUUCUACAGUCCGACGAUCGCUUCGAUAUCCGCAUGCUAUUCCUGUUUCUUCCCUUUGCAAAUUGAAUUCCAGGUAGAUAUGGUUGUAGAGGGGAAAGUUUAACAAAUCAGAAUGAAAUGUUUGUCUGUUUGCACACUGGGCCUGGUGGCCUCCAAGGAAAUGUGUACGAUCGUUUGCUUUCUCUAUCUUGGCGCUUGCAACCGAGAGCGGCCAUUUUUAUGAGGGGAGCCCUGUGGGUACUCAUGUGGAAAGUGCCCACUGACUUUGGCAGAUGGAGUUCACUUUCAUGGCUAGCCCUCUCUUGCGGUCGCACUAGUGUGGAAUUCUCGGGUGUCAAGG
# B6: ENSMUSG00000061578.638|Ksr2 (ssRNA)
# RNA: GGGAGUUCUACAGUCCGACGAUCGCUUCGAUAUCCGCAUGCUAAGGAAUGGUGCUAGCUAGGGUGUGAGCCAAGCCCUUGAGGCUACUGUGAGUUAUGAGAUGUGUCCAACCCUCAGCCCACAGACUGCAUAUGCCCCAGGACAGCUGUGAAGGUGACCCAAUACAAAAUCGUAAACUAACUUAAAACCAUUAAGGGUUUUUGUUUUGUUGUUGUUUGCUGGCUUUUUGUUUUUUGGGUUGGUUUUCUUUUUCUUUCUUUCUUUUUUUUUUUUUUUUCCAACUCAAGUGUGAACUUUGUUGAUCUCUUGCGGUCGCACUAGUGUGGAAUUCUCGGGUGUCAAGG
# B7: ENSMUSG00000028439.326|Fam219a (ssRNA)
# RNA: GGGAGUUCUACAGUCCGACGAUCGCUUCGAUAUCCGCAUGCUAAGAUCCUAAUUAGAUAAGAAAAUGCCAAGGGAGGCAAGCCAGAGAAAGCAUCUGCAGGGGCCACAGGCCCAUGGUGGCCCCAUCUGAGCCCCCUCUCCCACCCCAGUUCGCAUCCCCACCACUCAUCAUCUGGGCCCCAACGCUAGAACUCCCCCCACCGCAUCCCCACUGGGCUCUUUGACUCACCCUUCUAGAACAUGGGUGCCUCCUCUCUUUAGACUGCUGCCUUUGCCUCUGACUUCCUGUGGGAUUGAGAGCCACUCUUGCGGUCGCACUAGUGUGGAAUUCUCGGGUGUCAAGG
# B8: ENSMUSG00000061578.1149|Ksr2 (ssRNA)
# RNA: GGGAGUUCUACAGUCCGACGAUCGCUUCGAUAUCCGCAUGCUAAAUGGCCCAGAAUUAUAGAGGACAGAGGAGAAGGUGGGCAUUGCAAGAUGCUGGAGCUUGGAAAGCAUGGUGGAAUUUGAUACACAUGAUCACCAAGCACCACCCGGGGAAGAAACUGGGUCACUGAGUCACUGGGUCACUCUGUUCCCUGAAGGCCCACCAACCACAUCCGCAUCCUACCUAGGGUGGAACUUUGACUGUCCUCGGGUGUCUCUGCUGUAUAUAGGCCAGUCACAAGCCCUUCUAAAAGCCUGCUCUUGCUCUUGCGGUCGCACUAGUGUGGAAUUCUCGGGUGUCAAGG
# Target: TDP-43 (Homo sapiens, UniProt Q13148 1-414)
# Assay: RNA Bind-n-Seq with designed 260-mer pool; 25 mM Tris-HCl, 150 mM KCl, 3 mM MgCl2, BSA (printed 500 mg/mL), 20 units/mL SUPERase IN; pH not stated; 500 nM RNA pool, 1 h, 4 C; TDP-43 5, 50, 500 nM; high values mean tight binding
# Settings: protein: recombinant; tags: SBP (GST cleaved off with PreScission; pGEX-GST-SBP)
# Outline: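 Duplicate measurements used two independent batches of recombinant SBP-tagged TDP-43, which was captured on streptavidin beads at 5, 50 or 500 nM. The beads were incubated with 500 nM of an in vitro-transcribed 260-nt 3′ UTR oligo pool for 1 h at 4 °C in 25 mM Tris-HCl, 150 mM KCl, 3 mM MgCl2, BSA and SUPERase IN. After washing, biotin elution, reverse transcription, PCR amplification and sequencing, binding was expressed as R: each oligo's normalized read abundance in the bound sample over its abundance in input.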
# TDP-43, sequence (Q13148 whole entry): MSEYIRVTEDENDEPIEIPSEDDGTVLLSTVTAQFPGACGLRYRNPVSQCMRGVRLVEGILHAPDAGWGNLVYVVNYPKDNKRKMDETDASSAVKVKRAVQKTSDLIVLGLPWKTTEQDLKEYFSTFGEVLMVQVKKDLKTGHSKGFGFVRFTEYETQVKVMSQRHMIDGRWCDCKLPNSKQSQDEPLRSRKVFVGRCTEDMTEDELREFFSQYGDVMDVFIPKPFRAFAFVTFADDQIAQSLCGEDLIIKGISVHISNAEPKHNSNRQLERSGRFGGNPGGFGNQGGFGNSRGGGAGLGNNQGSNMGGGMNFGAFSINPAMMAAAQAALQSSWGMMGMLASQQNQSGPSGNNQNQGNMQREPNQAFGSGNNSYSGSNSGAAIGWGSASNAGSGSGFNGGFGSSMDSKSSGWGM
row,Binder,binding signal
1,B1,0.284 R (bound/input frequency ratio)
2,B2,1.18 R (bound/input frequency ratio)
3,B3,0.421 R (bound/input frequency ratio)
4,B4,0.538 R (bound/input frequency ratio)
5,B5,3.02 R (bound/input frequency ratio)
6,B6,0.297 R (bound/input frequency ratio)
7,B7,1.54 R (bound/input frequency ratio)
8,B8,0.863 R (bound/input frequency ratio)
